This is one part of a sample in which hits are shown more often than they occur.
TCR activator = activates T cell receptor signaling; 330,000 tested, under 10 active; Potency, µM (top dose mostly 9.22 µM), for inactives: at the top dose activation of IL-2 secretion, usual class: activators; primary human leukocytes, anti-CD3, IL-2 HTRF, 48 h; further: % of control where 0% means no effect
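1) Mix primary human leukocytes, a-CD3 beads and compound. 2) Incubate 48 hr. 3) Add HTRF IL-2 reagents (a-IL-2-K, a-IL-2-d2).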
RXFP1 antagonist = antagonists of human relaxin receptor RXFP1; actives 0.59% (n = 350,000); HEK293-RXFP1, relaxin-stimulated cAMP HTRF, 30 min; active compounds read low; Q9HBX9; activity change, negative = inhibition, % at 57.5 µM;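 active means activity change of -60% or lower, but not beyond a set lower limit; inconclusive means change between -60% and -40%, or beyond the set limit; inactive means change above -40%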; further: on the % scale 0 is the no-effect control and ±100 the full control effect
NPSR antagonist = blocks cAMP signaling of the human neuropeptide S receptor | Q6W5P4 | CHO-NPSR cells, cAMP TR-FRET, antagonist mode | Potency, µM (titrated, usually from 38.3 µM), without a hit: at the top dose activity change, negative = inhibition, most hits filed as inhibitors | actives 1% (n = 220,000); further: potency means the concentration at half of the fitted maximal effect; on the % scale 0 is the no-effect control and ±100 the full control effect; nearly all actives have a fitted effect of over 50% in size
TSHR antag = blocks TSH signaling through the human TSH receptor; actives 0.2% (n = 330,000); AID 504810; P16473; TSHR-expressing cells, TSH-stimulated cAMP HTRF, 2 h; active compounds read low; activity change, negative = inhibition, % at 11.5 µM;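 active means activity change below a set negative limit, meaning inhibition stronger than a set level, cut at about -70% in these data; inconclusive means activity change between two set negative limits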; further: on the % scale 0 is the no-effect control and ±100 the full control effect
Target sequence (P16473 whole entry, looked up): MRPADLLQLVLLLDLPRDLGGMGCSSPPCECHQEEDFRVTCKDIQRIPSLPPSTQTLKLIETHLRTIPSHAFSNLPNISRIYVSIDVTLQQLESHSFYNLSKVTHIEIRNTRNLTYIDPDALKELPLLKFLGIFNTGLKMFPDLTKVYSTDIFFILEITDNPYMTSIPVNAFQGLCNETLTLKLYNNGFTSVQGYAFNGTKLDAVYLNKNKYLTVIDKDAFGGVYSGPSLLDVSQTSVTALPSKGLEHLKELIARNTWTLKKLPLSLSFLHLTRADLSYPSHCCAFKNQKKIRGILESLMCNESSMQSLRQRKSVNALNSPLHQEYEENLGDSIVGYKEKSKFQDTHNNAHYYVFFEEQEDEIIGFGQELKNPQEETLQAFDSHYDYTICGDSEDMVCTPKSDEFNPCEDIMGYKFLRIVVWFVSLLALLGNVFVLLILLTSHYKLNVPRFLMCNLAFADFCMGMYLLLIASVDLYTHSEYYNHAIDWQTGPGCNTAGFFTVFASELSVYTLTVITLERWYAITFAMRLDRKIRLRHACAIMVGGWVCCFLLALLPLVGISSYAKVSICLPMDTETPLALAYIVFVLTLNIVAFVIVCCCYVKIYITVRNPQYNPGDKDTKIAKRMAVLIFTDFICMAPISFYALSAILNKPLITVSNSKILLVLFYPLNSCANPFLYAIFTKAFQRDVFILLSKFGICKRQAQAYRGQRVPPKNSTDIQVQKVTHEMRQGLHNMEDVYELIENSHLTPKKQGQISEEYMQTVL
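TSHR-expressing cells, 200/well, pre-treated with compound, then stimulated with EC80 TSH (4nM final) for 2 hours at 37 deg C. cAMP measured by competitive HTRF: anti-cAMP cryptate antibody in lysis buffer plus cAMP-d2, read after 30 minutes at room temperature.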
PTHR1 ag = activates the human parathyroid hormone receptor PTHR1; HEK293 GP2 PTHR1 cells, GloSensor cAMP luminescence, 1 h; Potency, µM (doses to about 115 µM), for inactives: top-dose activation, most hits filed as activators; actives 0.075% (n = 410,000); Q03431; AID 743266; further: potency means the concentration at half of the fitted maximal effect; nearly all actives have a fitted effect of over 55% in size
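HEK-293-derived GP2 cells expressing PTHR1 and a GloSensor cAMP reporter, 3,000/well, plated overnight, given luciferin plus IBMX (each 0.5 mM as added) for 1 h at 37 °C, then compound for 1 h at 37 °C. Luminescence was read after 15 min at room temperature.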
RXFP1 ag = activates the human relaxin receptor RXFP1; Q9HBX9; HEK293T-RXFP1 cAMP TR-FRET, 30 min; response scale: percent of porcine relaxin response, buffer zero; Potency, µM (highest dose often 57.5 µM), without a hit: top-dose activation, actives largely listed as activators; actives 0.3% (n = 370,000); AID 2676; further: potency means the concentration at half of the fitted maximal effect; on the % scale 0 is the no-effect control and ±100 the full control effect; nearly all actives have a fitted effect of over 60% in size
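HEK293 cells stably expressing RXFP1, treated 30 min at 37C with compounds plus PDE4 inhibitor Ro 20174; cAMP measured by HTRF TR-FRET. Normalized to buffer and 29 nM porcine relaxin; EC50 by Hill fit.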
Active calls of the source: *; i = inactive; ? = inconclusive; · = not tested or not shown; [ ] = dose if it differs, or a comment. Unless noted, the call rests on the fitted dose curve; in most records, active means well fitted curve in the direction sought with a large enough effect; inconclusive means small, poorly fitted or top-dose-only effect, or another doubt; inactive means no such curve, though single readings can be large; an effect the other way counts as inactive or inconclusive.

SMILES | TCR activator | RXFP1 antagonist | NPSR antagonist | TSHR antag | PTHR1 ag | RXFP1 ag
Cc1ccc(-c2nc(Nc3ccc(N4CCOCC4)cc3)c3ccccc3n2)cc1 | -1.5% | 4.8 | 12.6µM* | 6.5 | -14.0% | 0.9%
N#CC1=C(N)N2C(=C(C#N)C1c1cccc(Br)c1)Nc1ccccc12 (centres undefined) | -8.5%[46.1 µM] | -14.9 | 3.0% | -0.3 | -33.1% | 3.8%
CCc1ccc(N2CC(c3nnc(NC(=O)c4ccco4)s3)CC2=O)cc1 (centres undefined) | · | -8.9 | · | · | -2.1% | -1.5%
O=C(CN1CCOCC1)NNc1c2ccccc2nc2ccccc12 | 6.4% | -62.2* | ? | -10.8 | -11.8% | -5.0%
COc1ccc(OC)c2c1C(=O)c1ccccc1C2=O | 2.9% | 1.5 | -4.9%[46.1 µM] | -0.5 | -29.9% | 5.4%
Cn1nccc1C(=O)NCc1ccc2c(c1)CCN2C(=O)c1ccc(F)cc1 | · | -73.4* | · | · | -62.5% | 2.7%
O=C(COC(=O)/C=C/c1ccc(Cl)cc1)NC(=O)NCc1ccccc1 | -2.1% | -61.4* | · | 15.6 | -11.1% | 1.2%
CCOC(=O)c1cc2c(=O)n3ccccc3nc2n(Cc2ccco2)c1=NC(=O)c1ccccc1OCC | -25.1% | -5.4 | -28.2% | -2.5 | -30.0% | 28.2µM*
CC1CCN(C(=O)c2cc3c(ccc4ccccc43)o2)CC1 | 3.2% | -60.2* | · | -11.7 | -33.2% | 1.2%
CCOc1ccc(-c2nonc2NC(=O)c2oc3cc(C)ccc3c2C)cc1 | · | -65.9* | · | · | -7.0% | -3.0%
Cc1nc(-n2[nH]c3c(c2=O)CCCC3)[nH]c(=O)c1Cc1ccccc1 | 0.8% | 9.6 | 7.94µM* | 0.5 | -10.2%[57.5 µM] | -4.9%
N#Cc1ccc(NC(=O)COCc2cc(-c3ccco3)on2)cc1 | · | -15.1 | · | · | -5.4% | 2.6%
CCCCn1cc(S(=O)(=O)c2ccccc2)c(=O)c2cc(F)c(N3CCC(C)CC3)cc21 | · | -30.6 | · | · | i | 5.5%
CC1(C)S[C@@H]2[C@H](NC(=O)Cc3ccccc3)C(=O)N2[C@H]1C(=O)O (tested in a mixture with another compound) | · | 10.9 | · | · | · | ·
CCOC(=O)C1CCN(c2nc(-c3ccc(Br)cc3)cs2)CC1 | · | · | · | -18.9 | · | ·
COC(=O)c1cc(=O)n(CCc2ccccc2)c(=Nc2ccc(F)cc2)s1 | -3.7% | -4.4 | 10µM* | -8.4 | -33.2% | 2.3%
COc1ccc(CCNC(=O)Cn2cc(S(=O)(=O)Cc3cccc(Cl)c3)c3ccccc32)cc1OC | · | -13.9 | · | · | -22.8% | 4.8%
CCCCOC(=O)CCCCCCCCC(=O)OCCCC | · | -18.4 | · | · | · | ·
CCc1ccccc1NC(=O)CN(C)Cc1c(O)ccc2ccccc12 | -1.6% | -9.2 | · | 3.9 | -19.1% | 0.4%
Cc1cccc2cc3c(nc12)SC(=NCC1CCCO1)N(Cc1ccco1)C3 (centres undefined) | 0.2% | -19.6 | 10µM* | -26.6 | i | 3.4%
COc1ccc(CNC(=O)CCS(=O)(=O)c2cc3c(cc2Cl)NC(=O)CO3)cc1 | 1.8% | 13.0 | · | -119.5* | 21.5% | -0.5%
CN(C(=O)CN1C(=O)/C(=C/c2ccccc2Cl)SC1=S)C1CCS(=O)(=O)C1 (centres undefined) | 3.4% | -8.4 | · | -126.4* | -66.1% | -0.3%
C=C(C)COc1ccc(-c2[nH]ncc2-c2ccc(OC)c(OC)c2)c(O)c1 | -29.8% | -77.8* | -14.2%[46.1 µM] | -20.1 | -18.0%[57.5 µM] | 1.9%
N#CC(C#N)=C1NC2(CCCCC2)Cc2ccccc21 | 3.5% | -9.3 | -15.2% | -13.7 | -56.2% | 5.1%
Fc1ccc(C(c2ccc(F)cc2)N2CCN(C/C=C/c3ccccc3)CC2)cc1 | -5.8% | -63.7* | ? | -12.0 | -24.9% | 2.8%

Screening results (PubChem BioAssay)
